# Source: PubChem
# TDP1 cell CPT: growth inhibition of DT40 Tdp1-/-;hTDP1 cells with camptothecin (screen for TDP1 inhibitors); hit rate 12% among 420,000; AID 686979; Potency, µM (doses to about 46.2 µM), for the others: at the highest dose activity change, negative = growth inhibition, usual class: inhibitors; chicken DT40 Tdp1-/-;hTDP1 cells + 20 nM CPT, ATP luminescence, 48 h; further: on the % scale 0 is the no-effect control and ±100 the full control effect; nearly all actives have a fitted effect of over 55% in size
#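 Chicken DT40 Tdp1-/- cells complemented with human TDP1, 400 cells/well, exposed to compounds plus 20 nM camptothecin for at least 48 h at 37 C; viability read as ATP content by CellTiter-Glo luminescence.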
# DT40 TDP1 no CPT: qHTS for Inhibitors of human tyrosyl-DNA phosphodiesterase 1 (TDP1): qHTS in cells in absence of CPT; hit rate 15% among 420,000; Potency, µM (titrated, usually from 46.2 µM), without a hit: at the top dose activity change, negative = growth inhibition, most hits filed as inhibitors; DT40 Tdp1-/- hTDP1 cells, no CPT, ATP luminescence, 48 h; AID 686978, 2013; further: on the % scale 0 is the no-effect control and ±100 the full control effect; nearly all actives have a fitted effect of over 55% in size
#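 Growth of hTDP1-complemented DT40 Tdp1-knockout cells is measured by ATP luminescence after at least 48 hr compound exposure at 37 °C, with DMSO substituting for the 20 nM CPT used in the parallel screen.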
# TDP1 inh: TDP1 (human) enzyme inhibition | AID 485290 | recombinant TDP1, AlphaScreen DNA substrate cleavage | hit rate 0.28% among 350,000 | Potency, µM (doses to about 130 µM), without a hit: at the top dose activity change, negative = inhibition, actives largely listed as inhibitors; further: on the % scale 0 is the no-effect control and ±100 the full control effect; nearly all actives have a fitted effect of over 40% in size
#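 E. coli-derived human Tdp1, 1 nM final. Cpd preinc 15 min RT; substrate 15 nM final, 5 min RT; AS bead mix 10 ug/ml final, 10 min RT. Signal loss = tyrosine-FITC cleavage. No-enzyme wells = max signal.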
# ClpP mod: qHTS Assay for Activators of ClpP | Potency, µM (highest dose often 57.5 µM), for inactives: at the top dose activity change, negative = active | purified B. subtilis ClpP, FRET peptide cleavage, 20 min | hit rate 1.9% among 340,000 | ATP-dependent Clp protease proteolytic subunit (Bacillus subtilis (strain 168)), P80244; active means well fitted falling curve with a large enough effect; inconclusive means small, poorly fitted or top-dose-only effect; inactive means no such curve, though single readings can be large or run the other way; further: the source files actives as falling curves though it sought activators and does not explain the sign; nearly all actives have a fitted effect of over 65% in size
# Target sequence (P80244 whole entry, looked up): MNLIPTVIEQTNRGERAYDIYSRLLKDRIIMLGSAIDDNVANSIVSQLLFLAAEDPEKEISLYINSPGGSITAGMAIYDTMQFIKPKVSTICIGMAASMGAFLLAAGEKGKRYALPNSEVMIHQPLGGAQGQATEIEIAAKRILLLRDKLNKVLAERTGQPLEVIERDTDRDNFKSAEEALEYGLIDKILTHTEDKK
#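 ClpP 10 microg/mL final, pH 8 Tris/KCl buffer with BSA, glycerol, Tween-20; compound pinned in; FRET-FV substrate; RT 20 min; Ex320/Em430; ΔFRET vs ADEP 5.8 microM, DMSO, no enzyme.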
# Active calls of the source: *; ? = inconclusive; . = not tested or not shown; ! = a repeat was not active; [ ] = remark or other dose. Hits are enriched below; roughly 17% of the tested compounds scored in any of these assays. Unless noted, the call rests on the fitted dose curve; in most records, active means well fitted curve in the direction sought with a large enough effect; inconclusive means small, poorly fitted or top-dose-only effect, or another doubt; inactive means no such curve, though single readings can be large; an effect the other way counts as inactive or inconclusive. Potency means the concentration at half of the fitted maximal effect.
SMILES,TDP1 cell CPT,DT40 TDP1 no CPT,TDP1 inh,ClpP mod
Cn1cnc([N+](=O)[O-])c1S(=O)(=O)c1cccc(Cl)c1,1.84µM*,2.31µM*,5.3%,1.5%
O=C(O)CC1NC(=S)N(c2ccccc2)C1=O (stereo not drawn),-16.6%,-14.0%,-2.1%,-1.6%
COc1cc(N/C(N)=N/c2nc(C)cc(C)n2)c(OC)cc1Cl,14.6µM*,18.4µM*,-3.7%,1.2%
Oc1ccc(CNc2ccccc2Cl)c2cccnc12,.,.,0.4%,.
Cc1ccc(-c2nnc(SCC(N)=O)n2C)cc1,3.1%,-3.9%,4.8%,.
c1ccc(C(c2nnnn2C2CCCCC2)N2CCc3ccccc3C2)nc1 (stereo not drawn),-19.4%,-25.8%,3.0%,2.51µM*
CCOC(=O)c1c(NC(=O)COC(=O)Cn2c(C)nc3ccccc32)sc2c1CCCC2,-25.4%,?,5.5%,-4.0%
O=C(/C=C/c1ccc2c(c1)OCO2)c1cccs1,3.35µM*,5.96µM*,14.5%[56.1 µM],.
Cc1ccccc1CN1c2ccccc2-c2nc(SCC(=O)c3ccccc3)ncc2S1(=O)=O,0.4%,-0.3%,5.3%,-6.2%
Cc1cc2nc(-c3ccccc3)c(Cc3cccc(Cl)c3)n2c(C)c1Br,?,25.9µM*,.,-1.4%
CCCC(CCC)C(N)=O,-0.8%,3.8%,.,.
CCOC(=O)c1cc2c(=O)n3ccccc3nc2n(CCOC)c1=NC(=O)c1c(-c2c(F)cccc2Cl)noc1C,?,18.4µM*!,0.0%,3.9%
Cc1ccc(CNC(=O)CCc2nc3cccnc3n2Cc2ccccc2)cc1,14.6µM*,?,1.3%,-1.9%
Cc1cc(C=C2C(=O)c3ccccc3C2=O)c(C)n1-c1ccc(C(=O)O)cc1,-12.8%,-16.5%,.,.
CC1CCCN(CCCNC(=O)c2coc3nc4ccccc4nc23)C1 (stereo not drawn),6.4%,-6.8%,5.4%,12.6µM*
Cc1oc(-c2cc(F)cc(F)c2)nc1CN1CCSCC1,-29.3%,-16.6%,-2.5%,0.4%
O=C(O)CCC/C=C\C[C@@H]1[C@@H](/C=C/[C@@H](O)COc2cccc(C(F)(F)F)c2)[C@H](O)C[C@@H]1O,2.2%,0.0%,6.4%,.
Brc1ccc(-c2cc3c(N4CCN(c5ccccc5)CC4)nccn3n2)cc1,-5.8%,-6.4%,4.5%,1.4%
N#Cc1c([N+](=O)[O-])cc([N+](=O)[O-])cc1S(=O)(=O)Cc1ccccc1,0.206µM*,0.184µM*,5.4%,0.5%
COc1ccccc1CNC(=O)CCNS(=O)(=O)/C=C/c1ccc(C)cc1,-8.1%,-14.6%,1.1%,-0.7%
CCN(CC1CCCN(CCc2cccc(F)c2)C1)C(=O)c1ccc(CSC)o1 (stereo not drawn),?,23.1µM*,5.3%[56.1 µM],-2.6%
COC(=O)c1scc(-c2ccc(C)cc2)c1S(=O)(=O)Nc1ccc(N(C)C)cc1,16.4µM*,14.6µM*,12.3%,-2.1%
COC(=O)[C@@]1(Cc2ccc(F)cc2)[C@H]2c3cc(C(=O)N4CCCC4)n(Cc4ccc(Cl)c(C(F)(F)F)c4)c3C[C@H]2CN1C(=O)c1ccccc1,20.6µM*,20.6µM*,12.3%,-1.0%
N#Cc1c2c(c(Nc3ccc(F)cc3)n3c1nc1ccccc13)CCCC2,16.4µM*,18.4µM*,.,-8.5%
Cc1cccc(NC(=O)CN2CCN(C(=O)CN3C(=O)NC4(CC(C)CC(C)(C)C4)C3=O)CC2)c1C (stereo not drawn),20.6µM*,4.11µM*,.,-1.0%
SMILES,TDP1 cell CPT,DT40 TDP1 no CPT,TDP1 inh,ClpP mod
COC(=O)[C@]1(Cc2ccccc2)N[C@H](c2ccc(-c3cc(C(C)=O)cs3)cc2)[C@@H]2C(=O)N(C)C(=O)[C@@H]21,16.4µM*,23.1µM*,.,17.8µM*
O=C1c2ccccc2C(=O)c2c1ccc(C(=O)N1CCCCC1)c2NCCO,?,?,7.4%,-0.5%
Cn1c2ccccc2c(=O)c2ccc(C#CC3(O)CCCCC3)cc21,13µM*,10.3µM*,.,4.1%
CCN(CC)CCCNC(=O)c1cnc(SC)nc1-c1ccccc1,-2.7%,3.2%,1.2%,-2.3%
CN1CCN(CCCNC(=O)c2cnn(-c3ccccc3)c2C2CCN(C(=O)OC(C)(C)C)CC2)CC1,-13.4%,-5.0%,4.2%,-0.7%
CC(=O)c1ccccc1OCc1ccc(S(=O)(=O)Cc2ccccc2)cc1,25.9µM*,20.6µM*,.,-2.9%
O=C(c1cnn2c(C(F)(F)F)cc(-c3ccccc3)nc12)N1CCOCC1,?,-18.3%,1.0%,-2.9%
O=C(NCC1CCC2(CCN(Cc3ccccc3O)CC2)O1)C1CCCO1 (stereo not drawn),-5.5%[9.04 µM],-11.2%,.,.
CC(C)Cc1ccc(-c2cc3nc(NCCOc4ccccc4)ccn3n2)cc1,?,?,.,4.7%
C/C=C(/C)C(=O)O[C@@H]1c2c(ccc3ccc(=O)oc23)O[C@@H]1C(C)(C)OC(=O)/C(C)=C\C,?,16.4µM*,-5.3%,3.9%
COc1ccc(C(=O)NCC(=O)N=Nc2c(O)n(Cc3ccccc3)c3ccccc23)cc1OC,?,16.4µM*,0.0%,.
CCCC(C)(C)C(=O)N1CCC1(C)C(=O)Nc1cccc2ccccc12 (stereo not drawn),20.6µM*,10.3µM*,.,1.7%
CCOc1ccccc1NC(=O)NCCCCc1ccccc1,-1.0%,1.6%,1.3%,0.1%
CC(=O)c1ccc(N2CCN(S(=O)(=O)c3ccc4[nH]c5c(c4c3)CCCC5)CC2)cc1,?,25.9µM*,7.5%,-14.4%
COc1ccc(C(=O)c2[nH]c(N)c(C(=O)NCCc3c[nH]c4ccccc34)c2-c2ccc(C(F)(F)F)cc2)cc1,16.4µM*,20.6µM*,.,-6.8%
Cc1csc(SCC(=O)NC(=O)NC2CCCC2)n1,-20.7%,1.9%,2.5%,.
Cn1c(=O)c(-c2ccccc2)nc2cnc(OCc3ccccc3)nc21,12.2%,-10.7%,.,.
CN(C)c1ccc(/C=C2\C=Cc3ccccc32)cc1[N+](=O)[O-],?,?,.,-0.5%
CCCCc1ccc(NC(=O)CSc2nnc3[nH]c(=O)cc(C)n23)cc1,-1.6%,-8.4%,0.0%,-3.9%
